High-throughput results (PubChem BioAssay)
Shown are actives, neighbours in structure and some others; about 3.1% of the full set was active somewhere.
EP2 mod: EP2 receptor modulators, cAMP readout, primary screen, cell-based, HTRF cAMP, PGE2 stimulation; EP2-expressing cells, cAMP HTRF FRET, PGE2 co-stimulation; induction, % at 25 µM; hit rate 0.83% among 260,000; AID 940, 2007;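 active = compounds whose cAMP rise, as percent of the full-agonist control response, exceeds 60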;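 note: rat C6 glioma line stably carrying human EP2 under a CMV promoter; the protocol text gives 20 µM as final concentration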
KCC2 mod: KCC2 cotransporter modulators, thallium flux, primary screen, cell-based, HEK293 KCC2, FluoZin-2 fluorescence, MLSMR; Solute carrier family 12 member 5 (Homo sapiens), Q9H2X9; KCC2 cells, thallium flux FluoZin-2 fluorescence; B-score of Tl+ flux slope (higher = more flux/activation; lower = inhibition) at 10 µM; hit rate 2.2% among 190,000;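 active = thallium flux slope and its plate-corrected score both differing from the plate sample mean at a set confidence after two filtering rounds, in either direction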;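 note: slope of fluorescence scaled to starting intensity during 10 to 20 s after thallium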
Target sequence (Q9H2X9 whole entry, looked up): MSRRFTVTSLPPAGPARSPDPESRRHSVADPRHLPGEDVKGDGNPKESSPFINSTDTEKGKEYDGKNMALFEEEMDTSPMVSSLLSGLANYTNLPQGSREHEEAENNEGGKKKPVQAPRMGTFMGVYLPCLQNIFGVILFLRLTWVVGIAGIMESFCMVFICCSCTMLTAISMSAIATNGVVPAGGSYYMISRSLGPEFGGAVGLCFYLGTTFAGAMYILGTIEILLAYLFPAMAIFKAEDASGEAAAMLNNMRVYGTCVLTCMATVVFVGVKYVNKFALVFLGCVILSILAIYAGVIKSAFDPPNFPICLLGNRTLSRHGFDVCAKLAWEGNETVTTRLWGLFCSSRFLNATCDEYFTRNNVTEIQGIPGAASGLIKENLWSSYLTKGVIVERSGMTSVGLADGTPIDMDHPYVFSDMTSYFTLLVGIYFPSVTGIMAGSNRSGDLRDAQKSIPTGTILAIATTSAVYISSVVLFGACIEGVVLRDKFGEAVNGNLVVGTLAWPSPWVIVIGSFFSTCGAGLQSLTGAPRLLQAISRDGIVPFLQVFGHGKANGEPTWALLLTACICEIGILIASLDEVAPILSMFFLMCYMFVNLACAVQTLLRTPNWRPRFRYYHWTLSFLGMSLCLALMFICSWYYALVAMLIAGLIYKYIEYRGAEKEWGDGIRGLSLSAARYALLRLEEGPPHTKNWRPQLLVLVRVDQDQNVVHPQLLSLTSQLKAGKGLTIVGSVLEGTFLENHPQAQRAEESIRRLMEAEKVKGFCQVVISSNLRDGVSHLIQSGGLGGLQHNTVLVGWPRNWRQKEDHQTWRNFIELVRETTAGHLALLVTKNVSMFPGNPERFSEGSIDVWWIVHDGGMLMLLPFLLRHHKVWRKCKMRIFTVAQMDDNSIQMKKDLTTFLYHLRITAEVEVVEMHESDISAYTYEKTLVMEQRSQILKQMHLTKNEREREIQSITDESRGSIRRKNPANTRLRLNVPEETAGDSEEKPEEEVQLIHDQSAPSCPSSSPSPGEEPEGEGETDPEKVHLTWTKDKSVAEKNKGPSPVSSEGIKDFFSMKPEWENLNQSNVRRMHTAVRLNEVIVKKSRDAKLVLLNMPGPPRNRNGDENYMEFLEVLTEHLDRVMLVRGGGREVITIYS
S1P3 antagonist: S1P3 receptor antagonists, primary screen, cell-based. Sphingosine 1-phosphate receptor 3 (Homo sapiens), Q99500. CHO S1P3 NFAT-BLA reporter, FRET fluorescence, antagonist mode. inhibition, % at 4.98 µM. hit rate 0.27% among 170,000. AID 485, 2006;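 active = inhibition above the plate cutoff, the mean inhibition of test wells on that plate plus 3 SD, cut at about 28% in these data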;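 note: cells challenged with S1P at its EC80 of 0.8 µM; blue over green emission ratio from cleaved BLA substrate after 4 h stimulation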
PGE2 EP2 inh: human EP2 receptor antagonists, primary screen, TR-FRET cAMP, C6 glioma cells. inhibition, % at 25 µM. C6 glioma cells expressing human EP2; cells stimulated with saturating PGE2. Prostaglandin E2 receptor EP2 subtype (Homo sapiens), P43116. hit rate 0.52% among 260,000;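 active = percent inhibition above 40 after rounding to a whole number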;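 note: rat C6 glioma host cells with rolipram phosphodiesterase inhibitor present; the protocol text gives 20 µM as final concentration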
KCC2 secondary: KCC2 modulators in sodium-free buffer, confirmation, cell-based, HEK293 KCC2, thallium flux, secondary assay; shares compounds with KCC2 mod; FluoZin2 fluorescence; hits give high values; normalised thallium flux (F/F0 slope) at 10 µM; hit rate 15% among 3,700; AID 1713, 2009;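 active = thallium flux slope above the same plate's solvent-only control mean plus 3 SD; inconclusive = the two replicate wells disagree; inactive = no significant difference from solvent-only control wells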
KCC2 bumet counter: thallium flux persisting under bumetanide in KCC2 cells, confirmation, counter-screen for KCC2 modulator project, cell-based, HEK293 KCC2, FluoZin2, secondary assay 3; HEK293-KCC2 + bumetanide/ouabain; hits give high values; shares compounds with KCC2 mod; AID 1714, 2009; normalized thallium flux at 10 µM; hit rate 49% among 3,700;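 active = thallium entry rate above the same plate's blocked-transporter control wells by more than 3 SD; inconclusive = the two repeat wells disagree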;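 note: raw slope of fluorescence over initial fluorescence between 10 and 20 s after thallium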
KCC2 sec2: KCC2 modulators without ouabain present, confirmation, cell-based, HEK293 KCC2, thallium flux, FluoZin2, secondary assay 2. thallium flux FluoZin2 fluorescence; actives lie on both sides; F/F0 rise rate, 10–20 s post-thallium. hit rate 23% among 3,700. normalized thallium flux at 10 µM. AID 1715, 2009. shares compounds with KCC2 mod;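 active = thallium flux slope more than 3 SD above or below the plate's solvent-only control mean, mostly below; inconclusive = the two repeat wells disagreed; inactive = no significant shift from solvent-only controls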
HEK counter1: thallium flux modulation in parental HEK cells, confirmation, counter-screen for KCC2 modulator project, cell-based, counterscreen 1 | shares compounds with KCC2 mod | HEK293 parental cells, thallium flux FluoZin2, ouabain; baseline-ratio fluorescence slope, 10–20 s after thallium | thallium flux rate (normalised fluorescence) at 10 µM | hit rate 46% among 3,700 | AID 1716, 2009;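 active = thallium flux rate significantly above the same plate's solvent-only control wells, beyond their mean plus 3 SD; inconclusive = the two replicate wells gave conflicting results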
KCC2 ouabain: KCC2 inhibitors and activators, ouabain retest, confirmation, HEK-KCC2 cells | shares compounds with KCC2 mod | raw Tl+ flux slope (below DMSO = inhibition, above = activation) at 10 µM | hit rate 48% among 3,700 | HEK293-KCC2, thallium flux FluoZin2 fluorescence; bidirectional: low = inhibitor, high = activator;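 active = thallium flux slope beyond 3 SD from same-plate DMSO control mean in most replicates, usually higher, sometimes lower; inconclusive = repeat tests gave conflicting results; inactive = no significant difference from controls in most replicates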;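 note: slope of initial-normalized fluorescence between seconds 10 and 20 after thallium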
HEK293 Tl flux2: native HEK Tl+ uptake effects, second counter-screen – HEK cells, counterscreen 2, counter-screen for KCC2 modulator project, confirmation; hit rate 33% among 3,700; HEK293 parental, thallium flux FluoZin-2 fluorescence slope; shares compounds with KCC2 mod; thallium flux slope at 10 µM;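 active = thallium flux slope above the same plate's solvent-control mean plus 3 SD in both duplicate wells; inconclusive = duplicate wells that disagreed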;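 note: run without ouabain in cells lacking the KCC2 cotransporter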
Of the large screens only hits and unclear results are named; the others gave an inactive call (follow-up assays come after a bar, where shown).

Cc1ccc(C)c(NC(=O)CSc2nnc([C@@H](N)Cc3ccccc3)o2)c1	KCC2 mod -4.3 (no result: S1P3 antagonist) | KCC2 secondary inactive | KCC2 bumet counter inactive | KCC2 sec2 inconclusive | HEK counter1 inactive | KCC2 ouabain 0.014 | HEK293 Tl flux2 inconclusive
C/C(=N\NC(=O)CNc1cccc(C(F)(F)F)c1)c1cccc(Br)c1	KCC2 mod 5.45 | KCC2 secondary inactive | KCC2 bumet counter inactive | KCC2 sec2 inactive | HEK counter1 inactive | KCC2 ouabain inactive | HEK293 Tl flux2 inactive
CCOC(=S)N/C(=N\S(=O)(=O)c1ccc(C)cc1)c1ccccc1	none (no result: KCC2 mod, S1P3 antagonist) | KCC2 secondary inconclusive | KCC2 bumet counter 0.0146 | KCC2 sec2 inactive | HEK counter1 inconclusive | KCC2 ouabain 0.0278 | HEK293 Tl flux2 inactive
COc1ccc(C(=O)On2c(-c3ccc(Br)cc3)nc3ccccc3c2=O)cc1	KCC2 mod 5.8 | KCC2 secondary inactive | KCC2 bumet counter inconclusive | KCC2 sec2 0.0388 | HEK counter1 0.0118 | KCC2 ouabain inconclusive | HEK293 Tl flux2 0.0219
CC(C)OC(=O)Cn1c(=O)sc2ccccc21	none (no result: S1P3 antagonist)
CCOC(=O)c1c(C)nc(C)c(C(=O)OCC)c1-c1ccccc1	none (no result: S1P3 antagonist) | KCC2 secondary inactive | KCC2 bumet counter inactive | KCC2 sec2 inactive | HEK counter1 inactive | KCC2 ouabain inactive | HEK293 Tl flux2 inactive
O=C(NCC1CCCO1)C(c1cccs1)N(C(=O)c1ccc(-c2ccccc2)[nH]1)C1CCCC1 (configuration not stated)	KCC2 mod -5.68 | KCC2 secondary inactive | KCC2 bumet counter inactive | KCC2 sec2 inconclusive | HEK counter1 inactive | KCC2 ouabain 0.0152 | HEK293 Tl flux2 inactive
Cc1nn(-c2ccccc2)c(Cl)c1/C=C1\SC(=S)NC1=O	KCC2 mod 35 (no result: S1P3 antagonist) | KCC2 secondary 0.037 | KCC2 bumet counter 0.16 | KCC2 sec2 inactive | HEK counter1 0.063 | KCC2 ouabain 0.067 | HEK293 Tl flux2 0.027
Cc1ccc(-n2ncc3c(SCC(=O)NNC(=O)c4ccco4)ncnc32)cc1	KCC2 mod 37 | KCC2 secondary inconclusive | KCC2 bumet counter 0.041 | KCC2 sec2 inconclusive | HEK counter1 0.035 | KCC2 ouabain 0.035 | HEK293 Tl flux2 0.032
COc1ccc(-c2nnc(NC(=O)c3ccccc3C)o2)cc1	KCC2 mod 4.49 | KCC2 secondary 0.0149 | KCC2 bumet counter 0.0239 | KCC2 sec2 inactive | HEK counter1 0.0128 | KCC2 ouabain inactive | HEK293 Tl flux2 inconclusive
CS(=O)(=O)N1CCN(c2ccc(NC(=O)c3ccc([N+](=O)[O-])o3)cc2)CC1	none
Cc1cc(-c2nn3c(C)nnc3s2)ccc1NC(=O)c1sc2ccccc2c1Cl	none (no result: KCC2 mod, S1P3 antagonist)
Cc1ccc2nc3c(cc2c1)CN(Cc1cccs1)C(=O)CO3	none (no result: KCC2 mod, S1P3 antagonist)
O=C(Cn1ncc2cccn2c1=O)Nc1ccccc1-c1ccccc1	none (no result: KCC2 mod, S1P3 antagonist)
Cc1cc(-c2cn3c(C)c(C)nnc3n2)ccc1NC(=O)C1CC(=O)N(C)C1 (configuration not stated)	none (no result: KCC2 mod, S1P3 antagonist, PGE2 EP2 inh)
CCN(CC)CCCOc1ccc(C)cc1Br	none (no result: KCC2 mod, S1P3 antagonist) | KCC2 secondary inactive | KCC2 bumet counter inactive | KCC2 sec2 inactive | HEK counter1 inconclusive | KCC2 ouabain inactive | HEK293 Tl flux2 inactive
Cc1cc(C)c2[nH]c(C(=O)NCCc3nc(-c4ccccc4)no3)c(C)c2c1	none (no result: KCC2 mod, S1P3 antagonist)
CCCCn1c(SCC(=O)NCc2ccco2)nc2ccc(N3CCOCC3)cc2c1=O	none (no result: S1P3 antagonist)
CCOC(=O)c1cc(C)sc1NC(=O)C(c1ccccc1)c1ccccc1	none
O=C(Oc1ccc2ccccc2c1Cl)N1CCCC1	none (no result: KCC2 mod) | KCC2 secondary inactive | KCC2 bumet counter inactive | KCC2 sec2 inactive | HEK counter1 inactive | KCC2 ouabain 0.015 | HEK293 Tl flux2 inactive
CS(=O)(=O)N(CCc1ccccc1)CC(=O)N1CCN(Cc2ccccc2)CC1	KCC2 mod -3.17 | KCC2 secondary inactive | KCC2 bumet counter inactive | KCC2 sec2 inactive | HEK counter1 inactive | KCC2 ouabain inconclusive | HEK293 Tl flux2 inactive
CNc1nc(-c2ccc3c(c2)CCN3C(=O)c2ccccc2F)cs1	KCC2 mod -4.3 | KCC2 secondary inactive | KCC2 bumet counter inactive | KCC2 sec2 inactive | HEK counter1 inactive | KCC2 ouabain inactive | HEK293 Tl flux2 inactive
CCC1=NN2C(=N)/C(=C\c3cccn3-c3ccc(Br)cc3)C(=O)N=C2S1	KCC2 mod 11.3 | KCC2 secondary inactive | KCC2 bumet counter 0.0224 | KCC2 sec2 inactive | HEK counter1 0.019 | KCC2 ouabain 0.0253 | HEK293 Tl flux2 0.0141
CCN(CC)c1ccc(C(=O)OCC(=O)N(C)Cc2ccccc2)cc1	KCC2 mod -4.1 | KCC2 secondary inactive | KCC2 bumet counter inactive | KCC2 sec2 inactive | HEK counter1 inactive | KCC2 ouabain 0.015 | HEK293 Tl flux2 inactive
Cc1cccc(NC(=O)CSc2nc(COc3ccccc3)nc3ccccc23)c1C	none (no result: S1P3 antagonist)
CC1(c2cccs2)CC(c2cccs2)=C(C#N)C(=O)N1 (configuration not stated)	KCC2 mod 5.19 | KCC2 secondary inactive | KCC2 bumet counter inactive | KCC2 sec2 inactive | HEK counter1 0.00595 | KCC2 ouabain inactive | HEK293 Tl flux2 inactive
Cn1c(=O)c2c(nc(Br)n2CCC#N)n(C)c1=O	none (no result: KCC2 mod, S1P3 antagonist)
CC(=O)Nc1nonc1NC(C)=O	none (no result: KCC2 mod)
